# Hit rate of the full screen: of about 340,000 compounds, about 1,400 (0.41%) were called active. Not shown: some 4% with an inconclusive outcome. The full list was thinned out, with actives kept by preference. Values without a mark were called inactive. The call rests on the fitted dose curve; cell line not stated here.
# Test: qHTS for Antagonists of gsp, the Etiologic Mutation Responsible for Fibrous Dysplasia/McCune-Albright Syndrome: qHTS; further: nearly all actives have a fitted effect of over 65% in size
# Conditions: gsp-mutant cells, cAMP HTRF, 30 min; series mostly up to 76.9 µM; activity change, negative = inhibition: at the top concentration
# Description: McCune-Albright syndrome (MAS) is a rare disease caused by somatic mutations in Gsgsp), a widely expressed protein central in signal transduction from G-coupled protein receptors (GPCRs). The disease symptoms are diverse, owing to the fact that the patients are mosaics with varying degrees of tissue involvement. Greater than 90% of the mutations in Gs in MAS occur at the R201 position and are equally divided between R201H and R201C. The R201 residue is central in the intrinsic GTPase activity of Gs and the H and C mutations lead to loss of, or impairment of, the GTPase activity. The intrinsic GTPase activity is necessary to terminate the interaction between Gs and adenylate cyclase, and to terminate the cAMP-mediated signaling of the given GPCR pathway. Thus, these activating mutations lead to ligand-independent activation of GPCR pathways. The tissue phenotype is determined by the role of Gs in the function of a given cell, and excess Gs/cAMP signaling in that cell. For example, pituitary somatotrophs overproduce growth hormone in a growth hormone releasing hormone-independent fashion, and gigantism/acromegaly ensues. Skeletal stem cells in the bone marrow behave as if they are under constant parathyroid hormone stimulation and fail to differentiate into osteoblasts and osteocytes, and proliferate as immature osteogenic cells and lead to the marrow fibrosis of fibrous dysplasia of bone. The goal of this project is to identify molecules with inhibitory activity at gsp mutations that will not only allow for in-depth study of the underlying molecular and cellular pathophysiology, but also serve as compounds from which drugs to treat FD/MAS can be developed NIH Chemical Genomics Center [NCGC] NIH Molecular Libraries Probe Centers Network [MLPCN] MLPCN Grant: IRP-FT-DE-2011-01 Assay Submitter (PI): Michael Collins, NIDCR
# 1.#Seed 2000 cells/well in 6 ul DMEM 10% FBS, 1% Pen/Strep, 0.5 mg/ml G418 2.#Incubate 16-24 hr at 37C, 5% CO2, 95% humidity 3.#Aspirate leaving 1 ul residual volume 4.#Dispense 5 ul/well DPBS + 1 mM CaCl2, 0.5 mM MgCl2, 0.05% BSA, 0.005% Tween 20 5.#Aspirate leaving 2 ul residual volume 6.#Dispense 23 nl/well compounds in DMSO 7.#Dispense 1 ul/well 300 uM Ro-20174 in DMEM 10% FBS 8.#Incubate 30 min at 37C, 5% CO2, 95% humidity 9.#Dispense 1.5 ul/well HTRF reagent: cAMP-d2 in lysis buffer 10.#Dispense 1.5 ul/well HTRF reagent: anti-cAMP antibody-K in lysis buffer 11.#Incubate 30 min at room temperature 12.#Detect HTRF signal using EnVision plate reader
# On the % scale 0 is the no-effect control and ±100 the full control effect; potency means the concentration at half of the fitted maximal effect.
SMILES,Potency,"activity change, negative = inhibition [%]"
COc1ccc(/C=C2\SC(=S)N(CC(=O)NNC(=O)c3ccncc3)C2=O)cc1,,-14.4
COc1ccc(N(C)S(=O)(=O)c2ccc3c(c2)CC(C)N3C(=O)C2CC2)c(OC)c1 (stereo unspecified),31.6 µM (active),
COc1cc(NC(=O)C2=CC(c3ccco3)=NS(=O)(=O)N2C)cc(OC)c1OC,,-2.3
Cc1ccc(CS(=O)(=O)c2ncc(Cl)c(C(=O)Nc3nnc(C)s3)n2)cc1,31.6 µM (active),
Cc1c(NS(=O)(=O)c2cccc(C(=O)Nc3ccc(SC(F)F)cc3)c2)c(=O)n(-c2ccccc2)n1C,,-25.1
CC(C)OCCCNC(=O)c1cc(Sc2ccc(F)cc2)nc2ccccc12,,16
O=C(Nc1ccc(Cl)cc1)c1cccc(OC(=S)N2CCOCC2)c1,,-15.7
O=C(CCC(=O)N1CCN(S(=O)(=O)c2ccc(Cl)cc2)CC1)NCc1cccc(C(F)(F)F)c1,35.5 µM (active),
COc1cccc(C(=O)Nc2nnc(S(=O)(=O)N3CCCCC3)s2)c1,,-14.2
CCN1C[C@@H]2[C@@H]3C(=O)N(Cc4ccccc4)C(=O)[C@@H]3[C@](C)(C1=O)N2C(=O)c1ccc(C(C)(C)C)cc1,,0.48
CC(C)CN1CC(C)C(=O)N(c2ccccc2)C1=S (stereo unspecified),,5.08
COc1ccc(/C=C2\SC(=S)N(CCCC(=O)NC3CCCC3)C2=O)cc1OC,,-9.03
CC(=O)N(C1=C(Cl)C(=O)c2ccccc2C1=O)c1ccc(C(=O)O)cc1,50.1 µM (active),
O=c1c2ccccc2c(-c2ccc(F)cc2)nn1-c1ccc(C(F)(F)F)cc1,,-3.36
O=C(Nc1c[nH]c(=O)[nH]c1=O)OCc1ccccc1,,1.53
CCCCC(=O)NC(c1ccc(OC)c(OC)c1)c1ccc2cccnc2c1O (stereo unspecified),,-9.19
CN(C(=O)c1cccc(NC(=O)Cc2ccc(NC(=O)C3CCCN(C(=O)C4CCCC4)C3)cc2)c1)C1CCC1 (stereo unspecified),,-9.96
COc1ccc(S(=O)(=O)N2CCc3ccccc32)cc1C(=O)Nc1cc(S(C)(=O)=O)ccc1Cl,,-27.5
Cc1ccc(OCCNC(=O)c2cccc(S(=O)(=O)N3CCN(Cc4ccccc4)CC3)c2)cc1,,-9.83
O=C(Cc1ccc(S(=O)(=O)N2CCOCC2)s1)Nc1ccc(Br)c(C(F)(F)F)c1,,-38.2
CCCN(CC(=O)Nc1ccccc1C)C(=O)c1ccc(OCC(=O)N2CCOCC2)c(OCC)c1,,-2.96
COC(=O)Cc1c(-c2[nH]c3ccccc3c2CC(=O)OC)[nH]c2ccccc12,,-8.15
CN1CCOC1c1ccc(C2OCCN2C)cc1 (stereo unspecified),,-2.61
O=c1c2ccccc2c(-c2ccccc2)nn1-c1ccccn1,,-1.84
CC(C)[C@@H](C(=O)OCC(=O)c1ccc2c(c1)NC(=O)CO2)N1C(=O)c2ccccc2C1=O,,-7.63
Cc1ccc(S(=O)(=O)N2CCN(C(=O)c3cc(S(=O)(=O)N4CCOCC4)ccc3F)CC2)cc1,,6.87

SMILES,Potency,"activity change, negative = inhibition [%]"
Nc1nonc1-n1nnc(C(=O)N/N=C/C2CCCCC2)c1-c1ccccc1,,12.5
O=C(CCN1C(=O)/C(=C/c2cccs2)SC1=S)NNC(=O)c1cccc(O)c1,31.6 µM (active),
COc1ccc(Cn2c(=O)sc3ccccc32)cc1OC,11.2 µM (active),
O=C1Nc2ccc(Br)cc2/C1=N/N=C/C1=C(N2CCOCC2)C(=C\c2ccccc2)/CC1,,-18.1
CC(=O)OC1CCC2C3CCC4=C(CC(F)C(=O)C4)C3CCC12C (stereo unspecified),,5.21
O=C1/C(=C\c2ccc(O)cc2)CCC1CNc1ccc(Cl)cc1 (stereo unspecified),,-3.99
O=S1(=O)CSCS(=O)(=O)C1,,13.5
Cc1nc2ccc(NC(=O)c3cccc(S(=O)(=O)N4CCOCC4)c3)cc2s1,,-11.8
CCOc1ccc2c(c1)C(c1ccc(C)cc1)=NNC(c1ccc(C)cc1)=N2,,-5.6
Cc1sc2ncnc(N3CCC(C(=O)Nc4ccc(F)cc4Cl)CC3)c2c1C,39.8 µM (active),
Cn1c2ccccc2c(=O)c2c(=O)n(Cc3ccco3)c(COc3ccccc3)nc21,,-3.84
CCC(=O)Oc1cccc(C(=O)Nc2ccc(-c3nnc(-c4ccco4)o3)cc2)c1,28.2 µM (active),
O=C(CC(O)(C(F)(F)F)C(F)(F)F)Nc1ccc(Cl)c(Cl)c1,7.08 µM (active),
COc1cccc(C(=O)OCC(=O)c2[nH]c(C)c(C(C)=O)c2C)c1,,9.61
COc1ccc2oc(N)nc2c1,,7.22
O=C(CNC(=O)c1cc(S(=O)(=O)N2CCOCC2)ccc1N1CCCC1)Nc1ccc(F)c(F)c1,,-2.71
CCc1c(Nc2ccccc2Cl)nc(N)[nH]c1=O,,8.47
Cc1ccc(-c2csc(-c3c[nH]c4ccccc34)n2)cc1,,-14.8
CSc1ncccc1C(=O)Nc1ccc(C)cn1,,-0.85
O=C(N/N=C/c1cccc(Br)c1)c1ccc(N2CCCC2=O)cc1,31.6 µM (active),
COc1ccc(-c2nnc(SCC(=O)Nc3cccnc3Cl)n2C)cc1,,-1.39
O=C1C[C@@H]2c3c(cccc3CN1Cc1ccccc1)C[C@@H](O)[C@H]2O,,10.4
Cc1cccc(NC(=O)CSc2nnc(-c3ccco3)o2)c1,,16
COc1cccc(C(=O)Nc2nnc(S(=O)(=O)N3CCOCC3)s2)c1,,-6.83
CC(=O)Nc1ccc(NC(=O)CSc2nnc(C3CC3)n2-c2ccccc2)cc1,,18.3
